According to PubChem BioAssay AID602391 (National Center for Advancing Translational Sciences (NCATS), 2012):
This is one part of the list. Inconclusive results are not listed. Active and inactive are the calls of the source. Calls follow the shape of the dose curve; as a rule, active = well fitted inhibition curve with a large enough effect; inconclusive = small, poorly fitted or top-dose-only effect; inactive = flat fitted curve, though single readings scatter.

Assay: qHTS Assay for Inhibitors of Bacillus subtilis Sfp phosphopantetheinyl transferase (PPTase): SAR in hGST A1-1
Conditions: hGST A1-1 enzyme activity counter-screen; series mostly up to 114 µM
Excerpt: The covalent attachment of a phosphopantetheinyl (4'-PP) arm to a variety of synthases and other proteins is a key posttranslational protein modification. The 4'-PP is installed on the proteins post-translationally from coenzyme A (CoA) on a conserved serine residue by action of phosphopantetheinyl transferase (PPTase) enzymes. Phosphopantetheinylation is essential for synthase activity, and removal of the PPTase gene precludes natural product synthesis in microorganisms, or in the case of fatty acid biosynthesis, renders the organism unviable. PPTase enzymes belong to a distinct structural superfamily. Within bacteria, these enzymes are grouped into two classes based upon primary structure, the AcpS-Type and Sfp-Type PPTases. […]
In search of small molecule Sfp-PPTase inhibitors, a fluorescence quenching assay was developed for detection of Bacillus subtilis Sfp-PPTase enzymatic activity in a miniaturized high-throughput format. […]
This assay sought to assess the promiscuity of test articles with an unrelated target enzyme. The appropriate target for this work was determined to be human glutathione-S-transferase, an enzyme responsible for detoxifying modifying electrophilic xenobiotics to enhance their excretion. […]

Row | SMILES | outcome
1 | COc1ccnc(NC(=S)N2CCN(c3ncc(C(F)(F)F)cc3Cl)CC2)c1 | inactive
2 | Cc1cc(C)nc(NC(=S)N2CCN(c3ccc(Cl)cc3C(F)(F)F)CC2)c1 | inactive
